Source: PubChem BioAssay (ICCB-Longwood Screening Facility, Harvard Medical School)
MenB inh = inhibitors of Mycobacterium tuberculosis MenB enzyme; P9WNP5; MenB enzyme assay, absorbance read-out; inhibition, % (concentration not given with the values); 100,000 compounds, 0.43% hits; in the data active means inhibition above about 21%, passing the limit was not always enough
Target sequence (P9WNP5 whole entry, looked up): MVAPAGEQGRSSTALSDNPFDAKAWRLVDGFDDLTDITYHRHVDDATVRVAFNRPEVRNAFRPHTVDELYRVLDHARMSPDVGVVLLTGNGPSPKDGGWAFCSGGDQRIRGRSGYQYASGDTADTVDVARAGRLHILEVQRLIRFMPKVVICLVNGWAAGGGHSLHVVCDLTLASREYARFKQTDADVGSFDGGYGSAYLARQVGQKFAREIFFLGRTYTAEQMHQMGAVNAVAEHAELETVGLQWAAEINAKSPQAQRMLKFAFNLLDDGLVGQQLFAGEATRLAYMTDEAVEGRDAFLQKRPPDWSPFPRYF
AID504770 = growth inhibitors of E. coli YBA685 in a screen for V. cholerae RctB (chromosome II replication) inhibitors; 130,000 compounds, 0.27% hits; E. coli YBA685 rctB-dependent plasmid, OD600 growth, 3 h; hits give low values; z-score (test concentration not listed); in the data active means z-score below about -2, passing the limit was not always enough
PV pol inh = poliovirus RNA polymerase inhibition. 150,000 compounds, 0.66% hits. % elongation, % (compound at 16.7 µg/mL). poliovirus polymerase elongation, fluorescence polarization; hits give low values. P03300; in the data active means % elongation below about 90%
Mtb MbtI inh = blocks the Mycobacterium tuberculosis siderophore enzyme MbtI. inhibition, % (concentration not given with the values). purified MbtI enzyme, fluorescence intensity read-out. 100,000 compounds, 0.89% hits. P9WFX0. AID 493033; in the data active means inhibition mostly above about 56%, no sharp cut-off; inactive means mostly below about 77%
Numbers without * were called inactive; i = inactive; · = not tested or not shown. Compounds with a hit are over-represented: about 1.5% of the library has one in this group of screens.

SMILES | MenB inh | AID504770 | PV pol inh | Mtb MbtI inh
COc1cc(C2Sc3ccccc3NC3=C2C(=O)c2ccccc23)ccc1OC(C)=O (configuration not stated) | -28.2 | 1.75 | 102.0 | -3.5
CNC(=O)CSc1nnc(-c2ccco2)n1CC1CCCO1 (configuration not stated) | 42.6* | 1.45 | 100.0 | 3.0
Cc1cnc(C)c(N(C)C)n1 | 31.3* | 1.15 | 57.0* | 70.2
O=C1C=CC(=O)N1C1CC1 | 10.3 | -6.05* | 102.0 | 91.5*
CCCSc1nc(-c2ccc(OC)cc2)cc(-c2ccccc2OC)c1C#N | · | · | 88.0* | ·
NC1CCN(C(=O)NC2CCCCC2)CC1 | 23.5* | -0.2 | 101.0 | -2.7
COc1ccccc1NC(CC(=O)c1ccccc1)C(=O)O (configuration not stated) | -8.8 | 0.45 | 106.0 | ·
Cc1ccc(C)c(N2N=C(C(=O)OCN3C(=O)c4ccccc4C3=O)CCC2=O)c1 | -24.5 | -0.5 | 103.0 | -0.2
O=c1[nH]c(-c2ccccc2O)nc2sc3c(c12)CCCC3 | -4.3 | -0.2 | 89.0* | ·
Cc1ccccc1NC(=O)/C=C\C(N)=O | -7.5 | 0.65 | 104.0 | 99.5*
O=C(Nc1cccc(-c2csnn2)c1)c1cccs1 | 0.6 | -1.5 | 100.0 | 1.9
CNC(=O)Nc1ccccc1NC1=C(C(=O)OC)CSC1 | 14.9 | -2.2* | 80.0 | 68.5
c1ccc(CNCCc2c[nH]c3ccccc23)cc1 | · | 0.95 | · | -2.2
CCS(=O)(=O)c1ccc2oc(SCC(=O)CSc3nc4cc(S(=O)(=O)CC)ccc4o3)nc2c1 | 44.7* | 0.3 | 110.0 | 7.5
C/C(N)=C(/C#N)C(=O)CSc1n[nH]c(-c2cccs2)n1 | -6.6 | -0.65 | 102.0 | 147.2
CN(C)Cc1n[nH]c(=S)o1 | -19.3 | 2.05 | 75.0* | 89.6*
Clc1cc2c(cc1Cl)Nc1cc(Cl)c(Cl)cc1N2 | 13.6 | -0.15 | 100.0 | 95.3*
CC1CC(NC2=NCCS2)CC(C)(C)C1 (configuration not stated) | · | 1.25 | · | ·
COC(=O)c1c(NC(=O)Cc2cccs2)sc2c1CCCC2 | 39.3* | 1.45 | 103.0 | 12.3
Cc1ccc(C(=O)C2CCN(C(=O)Cc3ccccc3)CC2)cc1 | -5.4 | 0.7 | 100.0 | -4.5
COc1ccc(OC)c(N2C(=O)C=CC2=O)c1 | · | 1.35 | 99.0 | 97.4*
CCN(CC)C(=O)CSc1nnc(-c2ccco2)n1CC1CCCO1 (configuration not stated) | -21.1 | 0.45 | 99.0 | 5.8
Cc1ccc(C)c(COc2ccc(C)nc2NC(=S)NCc2ccccc2)c1 | 3.9 | 0.9 | 101.0 | -0.4
CCOc1ccc(C(=S)N(C)C)cc1 | -15.9 | 0.7 | 100.0 | 78.5*
N#CC1=C(SCc2ccccc2)SC(c2ccccc2O)NC1=O (configuration not stated) | -1.2 | -3.4* | 102.0 | 21.4
SMILES | MenB inh | AID504770 | PV pol inh | Mtb MbtI inh
O=C(N/N=C1/CCS(=O)(=O)c2ccc(F)cc21)c1ccccn1 | 14.6 | 0 | 90.0* | -8.6
N#C/C(=C(/O)C(F)(F)F)c1nc2ccccc2s1 | · | -0.45 | · | ·
Cc1ccc(SCC(=O)OCc2nc3ccccc3c(=O)n2CC#N)cc1 | -26.4 | -0.7 | 101.0 | 3.1
O=C(CC1CCCCC1)NCC1CCCO1 (configuration not stated) | 30.7* | 1.4 | 103.0 | 1.8
Cc1csc(N(C(=O)C2CCC2)c2ccccc2)n1 | -22.5 | 0.1 | 106.0 | -8.1
Oc1ccc(/C=N/n2cnn(Cc3ccccc3Cl)c2=S)c(O)c1 | -49.7 | -0.35 | 87.0* | 26.9
COc1ccc(CCNC(=O)c2ccc3c(c2)N(Cc2cccc(C)c2)C(=O)c2ccccc2S3(=O)=O)cc1OC | · | · | 82.0* | ·
COc1ccc(CCC(=O)NNc2ccccc2)cc1 | -24.2 | 1.2 | 101.0 | 2.6
CC(C)(C)c1cc(SCCC#N)cc(C(C)(C)C)c1O | -13.4 | -2.2* | 105.0 | -2.2
O=[n+]1c(CO)c(CO)n([O-])c2ccccc21 | 11.3 | -8.7* | 101.0 | 8.3
COc1ccc(CCNC(=O)c2cc(C)on2)cc1OC | -6.4 | -0.35 | 102.0 | -10.1
O=C(Nc1cccc(C2=NCCN2)c1)Nc1cccc(C2=NCCN2)c1 | 3.7 | 0.1 | 68.0* | ·
COc1cccc(N2C(=O)CC(Sc3nnc(C)s3)C2=O)c1 (configuration not stated) | 8.6 | -0.75 | 101.0 | 100.2*
COC(=O)C1=C(N)OC2=C(C(=O)CCC2)C1c1ccc(OC)cc1 (configuration not stated) | 36.5* | 1.65 | 101.0 | 3.8
CN(C)c1nc(-c2ccccc2)c(CC(=O)O)s1 | 11.6 | 0 | 92.0 | 14.9
O=C1NC(=O)C(=C2CCCCC2)S1 | -36.1 | 0.15 | 105.0 | 85.8*
Cc1ccc(S(=O)(=O)NC(C)C(=O)N2CCN(c3cccc(Cl)c3)CC2)cc1 (configuration not stated) | -21.6 | -0.55 | 102.0 | 1.1
N#Cc1ccc(-c2ccccc2)[nH]c1=O | -21.8 | -0.9 | 100.0 | i
O=C(COC(=O)c1ccc(N2C(=O)CCC2=O)cc1)Nc1cccc(Cl)c1 | -9.6 | -0.1 | 104.0 | ·
O=c1c2c(nc3cc(-c4ccco4)[nH]n13)CCCC2 | 33.5* | 0.35 | 104.0 | 89.2
O=C(CC(c1cccs1)N1Cc2ccccc2C1=O)NCc1ccc(CN2CCOCC2)o1 (configuration not stated) | -2.5 | -0.25 | 102.0 | -11.4
O=C(NCCO)C1=NN=CC1 | -12.3 | -0.65 | 101.0 | ·
Cc1ccc2[nH]c(=S)oc2c1 | -27.7 | 0.45 | 99.0 | 61.3*
Clc1cccc2sc(N3CCCC3)nc12 | -4.0 | -0.8 | 102.0 | -0.9
Ic1ccc(Nc2nc3nonc3nc2N/N=C\c2ccco2)cc1 | 28.9* | -0.15 | 99.0 | 1.6
SMILES | MenB inh | AID504770 | PV pol inh | Mtb MbtI inh
COc1ccccc1OCC(=O)Nc1sc2c(c1C#N)CCCC2 | -29.3 | -0.4 | 106.0 | ·
O=C(O)c1cccc(S(=O)(=O)N2CCCCC2)c1 | -54.5 | -0.6 | 99.0 | -13.9
CCOC(=O)CC1(O)CSc2nc3sc4c(c3c(=O)n21)CCCC4 (configuration not stated) | 16.9 | -0.1 | 101.0 | 0.1
CCOC(=O)N1CCN(CN2C(=O)NC(c3ccccc3)(c3ccccc3)C2=O)CC1 | 10.5 | -0.35 | 102.0 | -5.2
CSc1ccc(S(=O)(=O)N(C)C)cc1 | -10.1 | -0.45 | 101.0 | -13.1
S=C(c1cccs1)N1CCOCC1 | -7.5 | 0.45 | 100.0 | 70.0*
CC(C)c1ccc(-c2noc(C3CCCN(S(=O)(=O)c4ccccc4)C3)n2)cc1 (configuration not stated) | -18.3 | 0.8 | 106.0 | -4.5
CCCCC(=O)Nc1nnc(-c2ccc(Cl)cc2)o1 | -23.0 | -0.15 | 105.0 | -54.2
O=C(Nc1nccs1)c1cccc(Cl)c1 | -6.4 | -0.8 | 103.0 | 5.6
CCCCn1c(=S)[nH]c2sc3c(c2c1=O)CCCC3 | -46.5 | -0.15 | 100.0 | 1.9
Cc1cccc2nc(=S)n(C(=O)c3ccc(F)cc3)n12 | -0.3 | -0.05 | 74.0* | ·
COC(=O)C1=C(C)Nc2ccccc2S1 | -10.9 | 1.25 | 107.0 | 57.5*
CCOC(=O)C1=C(C)NNC(=Nc2cccc(C)c2C)S1 | -20.8 | 0.6 | 80.0* | 85.9*
